Inhibition data for 7 compounds are collected here from ChEMBL document CHEMBL1961873, “Compounds: GSK PKIS; Assays: Nanosyn kinase panel” (2012).

The target of experiment [1] is Rho-associated protein kinase 1 (Homo sapiens) (UniProt Q13464). Particulars: at 1 µM.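 Also: reported values are mean percent inhibition of ROCK1.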
Experiment [2] deals with Rho-associated protein kinase 2 (Homo sapiens) (UniProt O75116). Conditions: at 0.1 µM.
For experiment [3] the target is unchanged. Conditions: at 1 µM.
For experiment [4], the target named is Ribosomal protein S6 kinase alpha-1 (Homo sapiens) (UniProt Q15418). Conditions: at 0.1 µM.
The target is the same in experiment [5]. Conditions: at 1 µM.
Experiment [6] concerns the target Ribosomal protein S6 kinase alpha-3 (Homo sapiens) (UniProt P51812). Particulars: at 0.1 µM.
Experiment [7] has the same target. Conditions: at 1 µM.
The target in experiment [8] is Ribosomal protein S6 kinase alpha-2 (Homo sapiens) (UniProt Q15349). Particulars: at 0.1 µM.
For experiment [9] the target is unchanged. Conditions: at 1 µM.
Experiment [10] has as its target Ribosomal protein S6 kinase alpha-6 (Homo sapiens) (UniProt Q9UK32). Conditions: at 0.1 µM.
The target is the same in experiment [11]. Particulars: at 1 µM.
The target of experiment [12] is T1, Serine/threonine-protein kinase Sgk1 (Homo sapiens) (UniProt O00141).
T1 sequence (whole entry): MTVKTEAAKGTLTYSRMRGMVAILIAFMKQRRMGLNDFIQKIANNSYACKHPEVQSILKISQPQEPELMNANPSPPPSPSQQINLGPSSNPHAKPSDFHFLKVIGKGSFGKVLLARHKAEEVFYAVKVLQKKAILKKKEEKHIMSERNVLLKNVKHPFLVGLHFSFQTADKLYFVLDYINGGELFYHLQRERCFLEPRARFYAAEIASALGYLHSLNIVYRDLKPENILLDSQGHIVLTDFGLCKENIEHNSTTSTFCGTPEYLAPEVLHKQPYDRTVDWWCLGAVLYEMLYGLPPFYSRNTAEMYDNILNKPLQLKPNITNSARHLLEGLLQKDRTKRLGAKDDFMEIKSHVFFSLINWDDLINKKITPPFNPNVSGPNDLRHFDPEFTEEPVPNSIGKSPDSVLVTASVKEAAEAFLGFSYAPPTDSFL
Conditions: at 0.1 µM.

Experiment [13] deals with T1, Serine/threonine-protein kinase Sgk1 (Homo sapiens). Conditions: at 1 µM.
Experiment [14] addresses T2, Serine/threonine-protein kinase Sgk2 (Homo sapiens) (UniProt Q9HBY8).
T2 sequence (whole entry): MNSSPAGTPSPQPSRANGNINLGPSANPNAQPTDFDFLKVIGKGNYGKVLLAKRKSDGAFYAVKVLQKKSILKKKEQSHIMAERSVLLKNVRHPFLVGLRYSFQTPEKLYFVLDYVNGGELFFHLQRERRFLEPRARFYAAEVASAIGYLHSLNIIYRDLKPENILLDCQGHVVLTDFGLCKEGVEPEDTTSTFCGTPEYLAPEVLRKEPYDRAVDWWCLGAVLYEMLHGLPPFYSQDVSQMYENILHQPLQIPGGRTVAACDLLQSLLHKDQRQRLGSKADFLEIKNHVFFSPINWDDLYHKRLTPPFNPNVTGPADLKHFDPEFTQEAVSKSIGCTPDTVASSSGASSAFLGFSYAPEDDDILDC
Conditions: at 0.1 µM.

Experiment [15] concerns the target T2, Serine/threonine-protein kinase Sgk2 (Homo sapiens). Particulars: at 1 µM.
The target in experiment [16] is T3, Serine/threonine-protein kinase Sgk3 (Homo sapiens) (UniProt Q96BR1).
T3 sequence (whole entry): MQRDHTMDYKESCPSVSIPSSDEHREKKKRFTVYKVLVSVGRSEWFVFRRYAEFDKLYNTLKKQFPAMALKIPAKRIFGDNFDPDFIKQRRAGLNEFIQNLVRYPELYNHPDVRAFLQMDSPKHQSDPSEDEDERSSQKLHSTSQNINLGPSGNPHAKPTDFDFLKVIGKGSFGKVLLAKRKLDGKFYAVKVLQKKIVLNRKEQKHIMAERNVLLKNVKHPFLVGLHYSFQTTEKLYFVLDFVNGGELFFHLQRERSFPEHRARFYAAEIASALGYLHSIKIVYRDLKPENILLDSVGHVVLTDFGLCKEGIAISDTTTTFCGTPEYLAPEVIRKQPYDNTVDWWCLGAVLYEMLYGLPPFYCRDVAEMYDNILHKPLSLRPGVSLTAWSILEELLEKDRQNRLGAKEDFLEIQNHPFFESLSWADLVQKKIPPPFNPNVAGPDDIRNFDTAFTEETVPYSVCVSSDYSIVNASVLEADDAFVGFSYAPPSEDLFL
Particulars: at 0.1 µM.

Experiment [17] addresses T3, Serine/threonine-protein kinase Sgk3 (Homo sapiens). Particulars: at 1 µM.
Experiment [18] concerns the target 5'-AMP-activated protein kinase catalytic subunit alpha-1 (Homo sapiens) (UniProt Q13131). Particulars: at 0.1 µM.
Experiment [19] shares this target. Conditions: at 1 µM.
Experiment [20] addresses 5'-AMP-activated protein kinase catalytic subunit alpha-2 (Homo sapiens) (UniProt P54646). Conditions: at 0.1 µM.

Ribosomal protein S6 kinase alpha-1 (Homo sapiens), sequence (Q15418 whole entry): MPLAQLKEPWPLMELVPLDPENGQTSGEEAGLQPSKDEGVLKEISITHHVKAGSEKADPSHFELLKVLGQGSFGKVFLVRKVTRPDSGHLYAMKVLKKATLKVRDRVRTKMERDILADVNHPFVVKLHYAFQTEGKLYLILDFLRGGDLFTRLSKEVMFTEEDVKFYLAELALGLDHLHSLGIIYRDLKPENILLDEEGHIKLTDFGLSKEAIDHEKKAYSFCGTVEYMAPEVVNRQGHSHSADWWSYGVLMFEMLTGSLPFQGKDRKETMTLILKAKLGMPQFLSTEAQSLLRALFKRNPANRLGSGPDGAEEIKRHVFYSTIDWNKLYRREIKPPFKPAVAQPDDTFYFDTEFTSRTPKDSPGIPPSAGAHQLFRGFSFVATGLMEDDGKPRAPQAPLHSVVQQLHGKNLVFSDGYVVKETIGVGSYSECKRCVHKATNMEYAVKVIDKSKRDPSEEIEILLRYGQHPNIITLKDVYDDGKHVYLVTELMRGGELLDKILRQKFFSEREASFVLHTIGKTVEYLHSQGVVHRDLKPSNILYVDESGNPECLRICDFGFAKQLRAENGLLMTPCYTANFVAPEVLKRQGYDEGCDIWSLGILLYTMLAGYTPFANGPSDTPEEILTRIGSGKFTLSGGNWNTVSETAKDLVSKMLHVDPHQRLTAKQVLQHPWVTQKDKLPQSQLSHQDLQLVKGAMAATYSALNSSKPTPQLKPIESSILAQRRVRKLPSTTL
Ribosomal protein S6 kinase alpha-6 (Homo sapiens), sequence (Q9UK32 whole entry): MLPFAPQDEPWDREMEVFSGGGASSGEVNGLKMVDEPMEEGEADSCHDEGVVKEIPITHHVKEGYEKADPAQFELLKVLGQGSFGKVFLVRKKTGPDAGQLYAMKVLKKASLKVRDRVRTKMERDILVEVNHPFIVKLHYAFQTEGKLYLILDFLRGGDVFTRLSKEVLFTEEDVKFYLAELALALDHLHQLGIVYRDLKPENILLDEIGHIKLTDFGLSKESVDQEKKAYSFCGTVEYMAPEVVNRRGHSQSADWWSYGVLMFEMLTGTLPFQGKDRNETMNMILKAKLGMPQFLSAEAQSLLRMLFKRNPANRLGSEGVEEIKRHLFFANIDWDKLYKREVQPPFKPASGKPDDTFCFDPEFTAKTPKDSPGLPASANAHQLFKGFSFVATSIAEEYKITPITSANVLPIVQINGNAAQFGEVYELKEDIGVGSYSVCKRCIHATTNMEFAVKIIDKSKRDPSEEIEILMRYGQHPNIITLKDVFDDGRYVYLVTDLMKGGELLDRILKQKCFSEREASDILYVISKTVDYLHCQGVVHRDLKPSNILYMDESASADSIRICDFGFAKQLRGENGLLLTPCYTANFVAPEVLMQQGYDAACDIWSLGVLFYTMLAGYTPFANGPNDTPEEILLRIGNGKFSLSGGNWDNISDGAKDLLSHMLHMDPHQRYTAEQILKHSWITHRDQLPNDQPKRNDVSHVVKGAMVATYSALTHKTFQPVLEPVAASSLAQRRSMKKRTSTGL
Ribosomal protein S6 kinase alpha-2 (Homo sapiens), sequence (Q15349 whole entry): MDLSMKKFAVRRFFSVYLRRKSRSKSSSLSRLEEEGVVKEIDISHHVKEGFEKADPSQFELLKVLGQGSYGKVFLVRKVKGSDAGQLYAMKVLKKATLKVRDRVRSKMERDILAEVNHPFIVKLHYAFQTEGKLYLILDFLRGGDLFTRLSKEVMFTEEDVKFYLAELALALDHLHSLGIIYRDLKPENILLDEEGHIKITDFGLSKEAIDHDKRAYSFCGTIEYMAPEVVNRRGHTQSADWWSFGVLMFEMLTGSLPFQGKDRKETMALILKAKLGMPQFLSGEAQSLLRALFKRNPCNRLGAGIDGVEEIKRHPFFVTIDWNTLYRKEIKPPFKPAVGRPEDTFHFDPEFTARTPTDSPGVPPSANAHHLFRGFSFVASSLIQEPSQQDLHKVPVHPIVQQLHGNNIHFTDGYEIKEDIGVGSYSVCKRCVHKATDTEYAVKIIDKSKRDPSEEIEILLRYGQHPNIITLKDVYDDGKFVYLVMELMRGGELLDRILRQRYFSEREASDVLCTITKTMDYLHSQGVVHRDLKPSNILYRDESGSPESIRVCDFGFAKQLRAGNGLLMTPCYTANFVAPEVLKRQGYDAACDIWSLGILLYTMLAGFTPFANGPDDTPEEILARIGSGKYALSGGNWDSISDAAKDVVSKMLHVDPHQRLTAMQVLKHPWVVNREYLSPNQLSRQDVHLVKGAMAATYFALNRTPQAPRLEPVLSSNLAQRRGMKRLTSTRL
Rho-associated protein kinase 1 (Homo sapiens), sequence (Q13464 2-1354 limits assumed): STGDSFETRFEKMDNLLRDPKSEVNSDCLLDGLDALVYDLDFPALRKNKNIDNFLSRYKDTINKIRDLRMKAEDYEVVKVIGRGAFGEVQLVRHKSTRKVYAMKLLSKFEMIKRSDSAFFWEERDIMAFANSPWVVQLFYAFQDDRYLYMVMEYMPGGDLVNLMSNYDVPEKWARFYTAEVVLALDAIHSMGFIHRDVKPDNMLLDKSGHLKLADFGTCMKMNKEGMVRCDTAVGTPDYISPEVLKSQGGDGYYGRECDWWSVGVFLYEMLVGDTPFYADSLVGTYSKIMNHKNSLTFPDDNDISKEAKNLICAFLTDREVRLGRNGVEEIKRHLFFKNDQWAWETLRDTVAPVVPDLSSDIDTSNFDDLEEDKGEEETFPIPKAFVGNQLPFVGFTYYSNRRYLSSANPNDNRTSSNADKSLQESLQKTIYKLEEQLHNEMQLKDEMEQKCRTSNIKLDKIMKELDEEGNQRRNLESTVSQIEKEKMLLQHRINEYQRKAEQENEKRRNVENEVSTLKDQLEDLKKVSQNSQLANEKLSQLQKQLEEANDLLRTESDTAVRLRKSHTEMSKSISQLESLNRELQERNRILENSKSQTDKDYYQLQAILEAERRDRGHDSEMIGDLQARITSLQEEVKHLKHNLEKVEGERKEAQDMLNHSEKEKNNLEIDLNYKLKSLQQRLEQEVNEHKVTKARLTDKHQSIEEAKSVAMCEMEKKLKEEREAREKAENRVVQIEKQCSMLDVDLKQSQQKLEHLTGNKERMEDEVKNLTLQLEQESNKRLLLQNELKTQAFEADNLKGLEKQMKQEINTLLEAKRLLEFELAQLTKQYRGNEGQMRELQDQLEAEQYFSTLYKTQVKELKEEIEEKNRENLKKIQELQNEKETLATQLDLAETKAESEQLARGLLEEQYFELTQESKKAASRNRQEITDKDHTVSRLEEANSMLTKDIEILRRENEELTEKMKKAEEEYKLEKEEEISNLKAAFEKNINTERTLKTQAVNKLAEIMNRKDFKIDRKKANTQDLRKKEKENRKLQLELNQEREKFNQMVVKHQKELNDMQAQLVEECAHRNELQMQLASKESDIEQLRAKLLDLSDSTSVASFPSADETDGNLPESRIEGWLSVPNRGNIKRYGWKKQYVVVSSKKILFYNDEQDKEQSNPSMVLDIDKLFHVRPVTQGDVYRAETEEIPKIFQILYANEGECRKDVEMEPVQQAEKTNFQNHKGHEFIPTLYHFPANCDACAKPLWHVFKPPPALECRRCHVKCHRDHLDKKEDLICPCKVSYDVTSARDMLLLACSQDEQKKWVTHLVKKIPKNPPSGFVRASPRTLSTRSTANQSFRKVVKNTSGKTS
5'-AMP-activated protein kinase catalytic subunit alpha-2 (Homo sapiens), sequence (P54646 whole entry, looked up): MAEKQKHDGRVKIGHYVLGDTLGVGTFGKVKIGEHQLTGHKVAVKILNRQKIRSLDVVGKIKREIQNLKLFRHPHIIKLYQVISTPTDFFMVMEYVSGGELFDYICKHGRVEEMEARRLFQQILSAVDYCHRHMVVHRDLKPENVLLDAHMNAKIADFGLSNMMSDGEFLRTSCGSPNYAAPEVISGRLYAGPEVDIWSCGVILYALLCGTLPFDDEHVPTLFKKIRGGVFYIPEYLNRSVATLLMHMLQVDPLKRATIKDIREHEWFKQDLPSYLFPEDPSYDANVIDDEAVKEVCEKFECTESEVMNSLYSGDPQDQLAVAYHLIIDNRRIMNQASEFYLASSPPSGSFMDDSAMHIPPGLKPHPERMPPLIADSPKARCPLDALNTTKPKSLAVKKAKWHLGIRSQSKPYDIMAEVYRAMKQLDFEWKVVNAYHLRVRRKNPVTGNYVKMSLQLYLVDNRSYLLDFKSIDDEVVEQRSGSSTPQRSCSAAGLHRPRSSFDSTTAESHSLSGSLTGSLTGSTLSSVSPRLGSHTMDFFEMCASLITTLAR
5'-AMP-activated protein kinase catalytic subunit alpha-1 (Homo sapiens), sequence (Q13131 whole entry, looked up): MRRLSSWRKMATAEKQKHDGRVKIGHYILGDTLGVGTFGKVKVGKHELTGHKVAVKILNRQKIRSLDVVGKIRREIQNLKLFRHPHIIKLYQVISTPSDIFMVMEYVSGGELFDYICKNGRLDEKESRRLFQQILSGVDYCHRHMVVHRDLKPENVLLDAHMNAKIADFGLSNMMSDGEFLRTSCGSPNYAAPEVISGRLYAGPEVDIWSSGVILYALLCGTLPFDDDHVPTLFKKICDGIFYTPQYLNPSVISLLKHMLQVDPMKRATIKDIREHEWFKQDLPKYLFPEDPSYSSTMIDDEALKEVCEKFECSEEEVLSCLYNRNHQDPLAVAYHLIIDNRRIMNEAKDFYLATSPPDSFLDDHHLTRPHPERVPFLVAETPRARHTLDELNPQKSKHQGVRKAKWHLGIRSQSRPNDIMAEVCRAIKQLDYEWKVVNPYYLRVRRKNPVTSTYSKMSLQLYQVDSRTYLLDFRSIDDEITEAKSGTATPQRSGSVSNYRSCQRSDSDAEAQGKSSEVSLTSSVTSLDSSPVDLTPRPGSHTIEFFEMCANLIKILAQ

In the case of `CN1CCN(CCCNc2nc3ccc(Oc4ccc(NC(=O)Nc5cc(C(F)(F)F)ccc5F)cc4)cc3[nH]2)CC1`, the inhibition in [1] is 3.23%; in experiment [2], 0.43%; in experiment [3] it was 0.51%; in experiment [4] it was 1.08%; in experiment [5] it was -1.68%; in experiment [6], 1.52%. Also, the inhibition is -0.48% in [7]; 0.97% in [8]; 2.27% in experiment [9]; 1.31% in experiment [10]; -0.1% in [11]; 4.51% in [12]. The inhibition was determined as 5.49% in experiment [13]; 0.79% in experiment [14]; 1.09% in experiment [15]; 3.14% in experiment [16]; 0.75% in experiment [17]; 1.09% in experiment [18]. Further, the inhibition in experiment [19] is -0.25%; in experiment [20], 2.94%.
On to `O=C(NCC1CC1)c1ccc(-c2cccc(C(=O)NC3CC3)c2)cc1`, for which the inhibition is 2.85% in [1]; 2.43% in experiment [2]; 1.11% in [3]; -0.06% in experiment [4]; 0.15% in [5]; 0.89% in [6]. In addition, the inhibition was -1.16% in experiment [7]; 0.67% in [8]; 0.58% in experiment [9]; 0.55% in experiment [10]; 0.61% in [11]; 0.99% in experiment [12]. Moreover, the inhibition was 0.82% in [13]; 0.58% in experiment [14]; 3.1% in experiment [15]; 1.28% in experiment [16]; 1.29% in experiment [17]; 2.2% in [18]. Also, the inhibition in [19] stood at 3.29%; in experiment [20], 0.26%.
In the case of `CS(=O)(=O)CCNCc1ccc(-c2ccc3ncnc(Nc4ccc(OCc5ccccc5)c(Br)c4)c3c2)o1`, the inhibition in experiment [1] is 2.16%; in [2], 0.72%; in experiment [3], 1.26%; in experiment [4], -0.49%; in experiment [5], 0.36%; in experiment [6], -0.55%. Also, the inhibition in experiment [7] was -1.39%; in experiment [8] it was 1.5%; in experiment [9] it was 1.01%; in [10], -0.12%; in experiment [11], -1.41%; in experiment [12] it was 1.16%. The inhibition is 0.22% in experiment [13]; 2.67% in experiment [14]; 1.45% in experiment [15]; 3.29% in experiment [16]; 3.35% in experiment [17]; 2.94% in [18]. The inhibition was found to be 1.46% in experiment [19] and 1.41% in experiment [20].
Regarding `CS(=O)(=O)CCNCc1cc(-c2cc3c(Nc4ccc(OCc5cccc(F)c5)c(Cl)c4)ncnc3s2)cs1`, the inhibition is 4.5% in experiment [1]; 3.92% in experiment [2]; 5.77% in experiment [3]; -0.03% in [4]; 1.94% in [5]; 1.24% in experiment [6]. Besides, the inhibition in experiment [7] was 1.57%; in [8], 3.28%; in [9] it was 2.95%; in experiment [10], 0.77%; in experiment [11], 2.5%; in [12], 2.39%. Moreover, the inhibition in [13] was determined as 1.38%; in [14], 5.74%; in experiment [15], 2.6%; in experiment [16] it was 3.92%; in experiment [17], 6.65%; in experiment [18], 2.39%. Moreover, the inhibition in experiment [19] is 3.88%; in experiment [20], 5.96%.
As for `Fc1ccc(-c2c(-c3ccncc3)nc3n2CCS3)cc1`, the inhibition stood at 13.8% in [1]; 11.2% in experiment [2]; 16.1% in experiment [3]; 3.39% in [4]; 6.17% in experiment [5]; 3.04% in experiment [6]. Further, the inhibition in experiment [7] was found to be 6%; in experiment [8], 2.43%; in experiment [9], 3.27%; in experiment [10], 1.3%; in experiment [11] it was 2.25%; in experiment [12], 3.2%. The inhibition in [13] is 4.05%; in experiment [14], 1.42%; in [15], 3.7%; in experiment [16], 1.96%; in experiment [17], 5.06%; in experiment [18] it was 3.33%. Also, the inhibition in [19] was 6.81%; in experiment [20], 3.93%.
Turning to `COc1cc2ncn(-c3cc(OCCc4ccccc4)c(C(N)=O)s3)c2cc1OC`, the inhibition in experiment [1] is 0.3%; in experiment [2], 0.94%; in [3], -1.5%; in experiment [4], 0.33%; in [5] it was -0.89%; in experiment [6], 0.83%. For the same compound, the inhibition came to 0.32% in experiment [7]; 1.71% in experiment [8]; 1.86% in [9]; 1.48% in experiment [10]; 2.25% in experiment [11]; 0.21% in [12]. The inhibition in [13] was 3.41%; in [14], -0.42%; in experiment [15], -1.95%; in experiment [16], 2.58%; in experiment [17], 2.59%; in experiment [18], 2.79%. Further, the inhibition in experiment [19] stood at 4.42%; in experiment [20], 1.45%.
In the case of `Fc1ccc(-c2ncn(CCCN3CCOCC3)c2-c2ccncc2)cc1`, the inhibition was -0.82% in experiment [1]; 0.06% in experiment [2]; -4.4% in experiment [3]; -1.49% in [4]; -3.25% in experiment [5]; 0.33% in [6]. The inhibition is -0.73% in experiment [7]; 0.61% in experiment [8]; -0.22% in experiment [9]; 0.43% in experiment [10]; -0.21% in experiment [11]; -0.45% in experiment [12]. The inhibition in [13] is 0.64%; in experiment [14], 1.89%; in experiment [15], -4.02%; in experiment [16], -1.19%; in [17] it was -1.33%; in experiment [18], 0.37%. Further, the inhibition in [19] was -1.12%; in experiment [20] it was 0.28%.
